Source: PubChem BioAssay (NCATS)
Values joined by “and” are separate entries in the source; they are usually repeats but may differ in a detail not shown here. Equal values may be shown once. Records with an inconclusive call do not appear. Active and inactive are the calls of the source. Unless noted, calls follow the shape of the dose curve; as a rule, active = well fitted curve in the direction sought with a large enough effect; inconclusive = small, poorly fitted or top-dose-only effect, or another doubt; inactive = no such curve, though single readings can be large; an effect the other way counts as inactive or inconclusive.

Legend:
[1] = biological target: Voltage-gated inwardly rectifying potassium channel KCNH2 (Homo sapiens) (UniProt Q12809); test: qHTS Assay for Small Molecule Inhibitors of the Human hERG Channel Activity (AID 588834);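 also: lower thallium flux fluorescence means stronger hERG block; nearly all actives have a fitted effect of over 50% in size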; also: potency is read from the fitted curve at half-maximal effect
Voltage-gated inwardly rectifying potassium channel KCNH2 (Homo sapiens), sequence (Q12809 whole entry, looked up): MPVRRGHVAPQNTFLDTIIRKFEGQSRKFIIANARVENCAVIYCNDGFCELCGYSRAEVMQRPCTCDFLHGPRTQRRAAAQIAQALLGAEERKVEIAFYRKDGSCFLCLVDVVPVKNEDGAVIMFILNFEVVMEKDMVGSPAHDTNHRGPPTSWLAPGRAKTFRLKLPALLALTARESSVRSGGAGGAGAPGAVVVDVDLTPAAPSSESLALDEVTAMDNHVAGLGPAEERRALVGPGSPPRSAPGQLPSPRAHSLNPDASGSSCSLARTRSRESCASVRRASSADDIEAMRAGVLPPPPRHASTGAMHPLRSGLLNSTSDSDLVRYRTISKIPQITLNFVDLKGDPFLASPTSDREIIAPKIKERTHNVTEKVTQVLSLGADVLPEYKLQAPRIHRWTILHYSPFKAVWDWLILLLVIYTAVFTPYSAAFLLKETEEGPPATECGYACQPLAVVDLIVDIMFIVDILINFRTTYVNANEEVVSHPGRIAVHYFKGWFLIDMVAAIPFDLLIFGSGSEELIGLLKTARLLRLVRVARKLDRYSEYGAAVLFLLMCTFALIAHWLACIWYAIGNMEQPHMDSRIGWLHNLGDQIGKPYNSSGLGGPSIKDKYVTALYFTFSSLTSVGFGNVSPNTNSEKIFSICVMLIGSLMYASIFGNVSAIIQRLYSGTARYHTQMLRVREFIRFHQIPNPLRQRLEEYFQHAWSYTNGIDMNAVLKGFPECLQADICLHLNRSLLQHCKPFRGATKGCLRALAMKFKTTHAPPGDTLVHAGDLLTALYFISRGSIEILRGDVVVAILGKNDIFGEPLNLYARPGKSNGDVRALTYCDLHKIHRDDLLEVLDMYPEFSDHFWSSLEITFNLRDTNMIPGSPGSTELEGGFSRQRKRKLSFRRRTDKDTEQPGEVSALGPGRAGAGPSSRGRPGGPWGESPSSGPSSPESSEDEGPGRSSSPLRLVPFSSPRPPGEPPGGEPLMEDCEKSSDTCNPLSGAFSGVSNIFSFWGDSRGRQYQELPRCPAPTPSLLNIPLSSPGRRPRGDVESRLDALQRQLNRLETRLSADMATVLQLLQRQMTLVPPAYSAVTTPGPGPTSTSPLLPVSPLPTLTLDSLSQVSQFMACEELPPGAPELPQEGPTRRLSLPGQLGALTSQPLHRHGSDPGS
Method in brief: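 Thallium-flux (FluxOR) read-out on FDSS: fluorescence read 10 s before and 2 min after stimulation buffer. hERG-BacMam-transduced U2OS cells, compound exposure about 10 min. AC50 by standard Hill equation.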

[2] = biological target: Luciferin 4-monooxygenase (Photinus pyralis) (UniProt P08659); test: Biochemical firefly luciferase enzyme assay for NPC (AID 624030); also: nearly all actives have a fitted effect of over 70% in size; also: potency is read from the fitted curve at half-maximal effect
Luciferin 4-monooxygenase (Photinus pyralis), sequence (P08659 whole entry, looked up): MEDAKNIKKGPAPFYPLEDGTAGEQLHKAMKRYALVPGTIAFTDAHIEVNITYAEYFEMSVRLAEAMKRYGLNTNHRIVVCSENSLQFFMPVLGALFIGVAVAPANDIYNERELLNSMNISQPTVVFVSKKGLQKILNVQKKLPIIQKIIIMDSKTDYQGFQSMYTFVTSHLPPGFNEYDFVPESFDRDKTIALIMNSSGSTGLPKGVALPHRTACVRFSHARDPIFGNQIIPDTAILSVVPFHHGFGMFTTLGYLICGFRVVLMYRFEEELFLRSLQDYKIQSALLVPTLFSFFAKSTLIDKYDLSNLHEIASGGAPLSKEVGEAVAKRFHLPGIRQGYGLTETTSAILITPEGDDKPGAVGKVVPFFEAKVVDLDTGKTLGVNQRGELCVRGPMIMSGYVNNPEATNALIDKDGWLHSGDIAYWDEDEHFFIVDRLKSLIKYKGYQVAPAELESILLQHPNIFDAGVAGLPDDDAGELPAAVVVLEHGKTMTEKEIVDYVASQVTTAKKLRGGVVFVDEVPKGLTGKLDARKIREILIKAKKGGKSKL
Method in brief: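 Counter-screen for direct inhibition of the luciferase enzyme by approved-drug library compounds, run at 10 nM enzyme in 50 mM Tris acetate (final). Luminescence was read within 5 min of enzyme-buffer addition and normalized to PTC124 versus DMSO (0%).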

[3] = biological target: Glutaminase kidney isoform, mitochondrial (Homo sapiens) (UniProt O94925); test: qHTS for Inhibitors of Glutaminase (GLS): LOPAC Validation (AID 624146); also: nearly all actives have a fitted effect of over 60% in size; also: potency is read from the fitted curve at half-maximal effect
Glutaminase kidney isoform, mitochondrial (Homo sapiens), sequence (O94925 whole entry, looked up, canonical isoform): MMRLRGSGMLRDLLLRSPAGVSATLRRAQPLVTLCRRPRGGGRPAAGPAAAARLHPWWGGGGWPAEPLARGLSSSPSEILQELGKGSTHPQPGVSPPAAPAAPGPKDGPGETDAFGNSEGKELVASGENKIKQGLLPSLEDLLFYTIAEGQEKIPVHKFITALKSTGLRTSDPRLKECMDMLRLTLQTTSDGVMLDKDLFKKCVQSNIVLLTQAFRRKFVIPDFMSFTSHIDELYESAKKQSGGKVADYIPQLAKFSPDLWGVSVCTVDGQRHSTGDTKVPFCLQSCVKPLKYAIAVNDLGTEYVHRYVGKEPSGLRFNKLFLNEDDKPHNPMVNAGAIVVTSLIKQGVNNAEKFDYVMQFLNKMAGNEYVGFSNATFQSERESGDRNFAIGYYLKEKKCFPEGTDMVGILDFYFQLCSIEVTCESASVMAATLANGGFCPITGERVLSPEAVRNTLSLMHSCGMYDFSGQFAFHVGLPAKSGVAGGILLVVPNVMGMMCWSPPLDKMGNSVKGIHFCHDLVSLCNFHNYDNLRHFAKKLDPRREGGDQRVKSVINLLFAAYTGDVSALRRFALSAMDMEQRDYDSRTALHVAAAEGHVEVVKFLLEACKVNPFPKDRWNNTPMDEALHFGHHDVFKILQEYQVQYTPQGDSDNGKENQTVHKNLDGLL
Method in brief: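 Human kidney-isoform GLS in 45 mM KH2PO4 pH 8.2, 0.02% Tween-20, with compound, started with 1mM L-Glutamine (added stock). Glutamate oxidase/HRP/Amplex red coupled fluorescence read at start and after 30 min at RT.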

[4] = qHTS of Trypanosoma Brucei Inhibitors: LOPAC Validation (AID 624147)
Method in brief: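 In this concentration-response screen, enzyme-free wells defined baseline while DMSO plates tracked drift. Each reaction combined TbPYK, substrate, compound and 130 uM ADP for 45 min at room temperature. Kinase-Glo Plus luminescence gave the signal.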

[5] = biological target: Glucagon-like peptide 1 receptor (Homo sapiens) (UniProt P43220); test: qHTS of GLP-1 Receptor Agonists: LOPAC Validation (AID 624148);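 also: higher luminescence signal means agonism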
Glucagon-like peptide 1 receptor (Homo sapiens), sequence (P43220 whole entry, looked up): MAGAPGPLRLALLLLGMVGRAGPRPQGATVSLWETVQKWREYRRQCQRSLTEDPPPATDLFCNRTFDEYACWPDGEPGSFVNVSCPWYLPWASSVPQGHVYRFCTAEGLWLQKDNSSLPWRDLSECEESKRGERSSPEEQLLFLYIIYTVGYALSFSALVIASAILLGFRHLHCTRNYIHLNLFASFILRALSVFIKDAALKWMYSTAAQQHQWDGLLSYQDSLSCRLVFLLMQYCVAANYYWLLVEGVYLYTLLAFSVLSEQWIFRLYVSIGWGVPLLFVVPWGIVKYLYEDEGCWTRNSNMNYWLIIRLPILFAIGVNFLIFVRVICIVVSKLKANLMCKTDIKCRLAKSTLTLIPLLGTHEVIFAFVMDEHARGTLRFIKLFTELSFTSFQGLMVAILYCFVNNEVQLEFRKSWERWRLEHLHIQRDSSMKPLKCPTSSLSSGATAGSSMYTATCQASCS
Method in brief: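 HEK293 cells stably co-expressing a cAMP-responsive luciferase reporter and a hypersensitive GLP-1R were plated 12 h at 37 °C and exposed to compounds for 4-6 hr at 37 °C, 5% CO2. Luminescence was read 12 min after adding detection reagent.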

[6] = qHTS of Nrf2 Activators: LOPAC Validation (AID 624149)
Method in brief: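 AREc32_Fluc cells, 1000/well, OPTI-MEM + 5% FBS, o/n 37 deg C 5% CO2; compound pin-transfer, 24 hr 37 deg C; Steady-Glo 30 min RT, luminescence read.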

[7] = HTS Assay for Allosteric Antagonists of the Human D2 Dopamine Receptor: Hit Validation in HTRF (AID 624455)
Method in brief: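 HTRF read-out; cells stably expressing D1 receptor; hits scored for inhibition of D1-mediated response. Primary screen: calcium flux, force-coupled inducible Hek293 Trex D2 line, antagonism vs EC80 dopamine.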

[8] = S16 Schwann cell PMP22 intronic element beta-lactamase assay (AID 624044; calls by dose curve; also: nearly all actives have a fitted effect of over 15% in size)
Method in brief: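 Beta-lactamase reporter under a PMP22 intronic regulatory element in stable S16 rat Schwann cells; 24 h compound exposure. 460 nm blue signal normalized between DMSO (0%) and potassium clavulanate, with 535 nm FRET tracking viability; curves classed by r2 and response.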

[9] = S16 Schwann cell PMP22 intronic element firefly luciferase assay (AID 624032); also: nearly all actives have a fitted effect of over 30% in size
Method in brief: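 Rat S16 Schwann cells stably carrying a PMP22 intronic element-driven Fluc reporter were seeded overnight, then exposed to compounds for 24 h at 37 °C. Luminescence was normalized to PTC124 (positive control) and DMSO (0% activity).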

[10] = S16 Schwann cell viability assay (CellTiter-Glo assay) (AID 624031);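 also: cellular ATP luminescence as a viability measure; nearly all actives have a fitted effect of over 70% in size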
Method in brief: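 Native S16 Schwann cells (rat), serum-containing medium, overnight attachment then 24 h drug exposure at 37 °C/5% CO2. CellTiter-Glo ATP signal; normalized to cell-free and vehicle wells.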

[11] = Cytotoxicity counterscreen for NFkB agonists and antagonists (AID 624476);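 also: cells exposed to compound for 48 hours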
[12] = qHTS Assay for Identification of Small Molecule Agonists for NFkB Signaling Pathway. (AID 624478);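 also: compounds tested together with TNF alpha at its EC50 of 10 pM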
Method in brief: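 Read-out: 460/530 nm emission at 405 nm excitation after 2 h LiveBLAzer loading; ME-180 NFkB-bla reporter cells exposed 5 h at 37 C to compounds with 10 pM TNF alpha final.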

[13] = qHTS Assay for Identification of Small Molecule Antagonists for NFkB Signaling Pathway. (AID 624479; calls by dose curve;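 also: pathway stimulated with TNF alpha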)
[14] = Cell Proliferation Assay against the TMD8 Cell Line (AID 651645); conditions: TMD8 DLBCL cell line proliferation/viability; at 46.1 µM (top of the series) unless noted;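 also: cells exposed to compound for 48 h before reading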
Method in brief: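 Luminescent ATP read-out (CellTiter-Glo, 15 min RT) after 48 h compound exposure of log-growing TMD8 cells at 37C; percent activity scaled between DMSO as 100% and 9.2 uM bortezomib final as 0%.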

[15] = Cell Proliferation Assay against the HBL1 Cell Line (AID 651646); conditions: HBL1 DLBCL cells; at 46.1 µM (top of the series) unless noted;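 also: cells exposed to compound for 48 h before reading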
Method in brief: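 After a 48 h incubation of 500 HBL1 cells/well in phenol red-free RPMI plus 5% FBS, relative luciferase units from CellTiter-Glo gave percent activity against DMSO and 9.2 uM bortezomib (final) controls.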

[16] = Cell Proliferation Assay against the TMD8 Cell Line (Caspase readout at 16 hrs) (AID 651712); also: potency is read from the fitted curve at half-maximal effect
Method in brief: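 16 h, 37 °C, TMD8 (500 cells/well), RPMI/5% FBS no phenol red; Caspase-Glo 3/7, 15 min RT, luminescence; %act: DMSO 0, bortezomib 9.2 uM final 100.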

CC(C)C(=O)c1c(C(C)C)nn2ccccc12
inactive: Potency [1] | Potency [2] | Potency [3] | outcome [4] | outcome [5] | outcome [6] | outcome [7]

CCOc1ccc2ccccc2c1C(=O)N[C@@H]1C(=O)N2[C@@H]1SC(C)(C)[C@@H]2C(=O)O
inactive: Potency [1] | Potency [2] | Potency [8]

O=C1NC(=O)[C@@]2(CCOc3ccc(F)cc32)N1
inactive: Potency [1] | Potency [2] | Potency [9]

C[C@H](N)[C@H](O)c1cccc(O)c1
inactive: Potency [1] | Potency [2] | Potency [9] | Potency [8]

Cc1c(Cl)cccc1Nc1ccccc1C(=O)O
active: Potency [2] 32.2 µM
inactive: Potency [1] | Potency [9]

CCCCOc1cc(C(=O)OCCN(CC)CC)ccc1N
inactive: Potency [2] | Potency [9] | Potency [8]
active: Potency [1] 4.47 µM

O=c1cc[nH]c(=S)[nH]1
inactive: Potency [1] | Potency [2] | Potency [9]

CC(=O)NC(Cc1ccccc1)C(=O)O (centres undefined)
inactive: Potency [1] | Potency [2] | Potency [9] | Potency [8]

Cc1cc2c(cc1S(N)(=O)=O)S(=O)(=O)CCC2
inactive: Potency [1] | Potency [2] | Potency [9] | Potency [8]

CC(=O)OCC(=O)[C@@]1(O)CC[C@H]2[C@@H]3CCC4=CC(=O)CC[C@]4(C)[C@H]3C(=O)C[C@@]21C
inactive: Potency [1] | Potency [2] | Potency [3] | outcome [4] | outcome [5] | outcome [6] | outcome [7]

CC1=C(CC(=O)O)c2cc(F)ccc2/C1=C\c1ccc(S(C)=O)cc1 (centres undefined)
inactive: Potency [1] | Potency [2] | Potency [9] | outcome [4] | outcome [5] | outcome [6] | outcome [7]

C#CCN(C)Cc1ccccc1
inactive: Potency [1] | Potency [2] | Potency [9] | Potency [3] | outcome [4] | outcome [5] | outcome [6] | outcome [7]

Nc1nc2c(ncn2CCC(CO)CO)c(=O)[nH]1
inactive: Potency [1] | Potency [2] | Potency [9]

O=C(O)[C@@H]1CSCN1
inactive: Potency [1] | Potency [2] | Potency [9] | Potency [8]

NCC(=O)CCC(=O)O
inactive: Potency [1] | Potency [2] | Potency [9]

CC1(C)OC(=O)NC1=O
inactive: Potency [1] | Potency [2] | Potency [9]

COc1cc2[nH]c(=O)[nH]c(=O)c2cc1OC
inactive: Potency [1] | Potency [2] | Potency [9]

CN1CCN(C2Cc3ccccc3Sc3ccc(Cl)cc32)CC1 (centres undefined)
inactive: Potency [2] | Potency [8] | Potency [3] | outcome [4] | outcome [5] | outcome [6] | outcome [7]
active: Potency [1] 1.12 µM

Nc1ccc(S(=O)(=O)Nc2ccc(Cl)nn2)cc1
inactive: Potency [1] | Potency [2] | Potency [9]

N[C@@H](CSCCCO)C(=O)O
inactive: Potency [1] | Potency [2] | Potency [9]

O=S(=O)(O)c1cc(I)c(O)c2ncccc12
inactive: Potency [1] | Potency [9]

CC(C)(C)c1onc(OCP(=O)(O)O)c1CC(N)C(=O)O (centres undefined)
inactive: Potency [1] | Potency [3] | outcome [4] | outcome [5] | outcome [6] | outcome [7]

Cc1cc(C(C#N)c2ccc(Cl)cc2)c(Cl)cc1NC(=O)c1cc(I)cc(I)c1O (centres undefined)
inactive: Potency [1] | Potency [8]

NC(=O)NNc1ccccc1
inactive: Potency [2] | Potency [10] | Potency [8]

N=c1c[n+](N2CCOCC2)[n-]o1
inactive: Potency [1] | Potency [3] | outcome [4] | outcome [5] | outcome [6] | outcome [7]

COc1ccc2[nH]c(S(=O)Cc3ncc(C)c(OC)c3C)nc2n1 (centres undefined)
inactive: Potency [1] | Potency [9] | Potency [8]

CCCCN(CCCC)CC(O)c1cc(Cl)cc2c1-c1ccc(Cl)cc1/C2=C/c1ccc(Cl)cc1 (centres undefined)
inactive: Potency [2]

CC(C)c1c(C(=O)Nc2ccccc2)c(-c2ccccc2)c(-c2ccc(F)cc2)n1CC[C@@H](O)C[C@@H](O)CC(=O)O
inactive: Potency [2] | Potency [9]

CCN(CC)C(C)CN1c2ccccc2Sc2ccccc21 (centres undefined)
active: Potency [1] 7.94 µM | Potency [3] 11.2 µM
inactive: outcome [4] | outcome [5] | outcome [6] | outcome [7]

NC(N)=NCCC[C@H](N)C(=O)O
inactive: Potency [1] | Potency [3] | outcome [4] | outcome [5] | outcome [6] | outcome [7]

O=C(O)c1ccccc1O
inactive: Potency [1] | Potency [9] | Potency [8]

CC1=C(CC(=O)O)c2cc(F)ccc2/C1=C\c1ccc(S(C)(=O)=O)cc1
inactive: Potency [1] | Potency [2] | Potency [3] | outcome [4] | outcome [5] | outcome [6] | outcome [7]

CC(=O)O[C@@]12CO[C@@H]1C[C@H](O)[C@@]1(C)C(=O)[C@H](O)C3=C(C)[C@@H](OC(=O)[C@H](O)[C@@H](NC(=O)OC(C)(C)C)c4ccccc4)C[C@@](O)([C@@H](OC(=O)c4ccccc4)[C@H]21)C3(C)C
inactive: Potency [1] | outcome [11] | outcome [12] | outcome [13]
active: Potency [16] 37.2 µM
69%: viability, percent of control [15]
32.1%: viability (% of control) [14]
